From PubChem BioAssay
SMARCA2 act = SMARCA2 (BRM) function activators, primary screen, cell-based, luminescence, high throughput; MG213 cells, MMTV-luciferase reporter, dexamethasone, overnight; activation, % at 9.1 µM; actives 1% (n = 370,000); AID 652017, 2013; in the data active means activation above about 7.8%;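 further: 0% = vehicle wells and 100% = reference activator wells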
esBAF inh = Bmi1 luciferase reporter increase in mESCs, primary screen, esBAF inhibitor project, mouse ES cells, Bmi1 luciferase knock-in, single point; 24 h; 100% = twice the neutral-well signal; actives 2% (n = 350,000); reporter increase, % at 12.5 µM; AID 602393, 2012; in the data active means activation above about 40%;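 further: 0% = median of the plate's neutral control wells and 100% = double that signal; a rise in the Bmi1 reporter signal indicates esBAF inhibition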
Gli-Sufu block = Gli-Sufu pathway antagonists, primary screen, luciferase luminescence, Sufu-KO-LIGHT cells, uHTS | Sufu-KO-LIGHT fibroblasts, Gli luciferase reporter luminescence | inhibition, % at 5 µM | actives 0.74% (n = 340,000) | AID 588413, 2011;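 active means inhibition above about 55%, limit read from the data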;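 further: 0% = DMSO-treated cells and 100% = wells with medium but no cells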
Jurkat NFkB inh = inhibitors of induced NF-kB luciferase reporter, primary screen, TCR NF-kB activation inhibitor project, cell-based, luminescence, uHTS; AID 435003, 2010; inhibition, % at 4 µM; actives 0.53% (n = 330,000); Jurkat, PMA/ionomycin-induced NF-kB luciferase reporter; in the data active means inhibition above about 50%
697 NFkB inh = inhibitors of PMA/ionomycin-induced NF-kB reporter, 697 cells, primary screen, B-cell NF-kB inhibitor project, cell-based, luminescence, uHTS; 697 B-cell NF-kB luciferase reporter, 16 h; inhibition, % at 4 µM; actives 0.33% (n = 330,000); AID 435022, 2010; in the data active means inhibition above about 35%
* = called active by the depositor; u = inconclusive; x = not tested or not shown. An excerpt weighted towards active compounds, which were near 3.3% of everything screened.

SMILES	SMARCA2 act	esBAF inh	Gli-Sufu block	Jurkat NFkB inh	697 NFkB inh
COC(=O)Cc1ccc(NC(=O)c2ccc(Br)o2)cc1	6	57*	-4	-59	2
c1ccc(N2CCN(c3nc4cc5c(cc4s3)OCO5)CC2)cc1	1	49*	-94	-52	-204
CCCNC(=O)C[C@@H]1C[C@@H]2c3cc(NC(=O)c4ccc5c(c4)OCO5)ccc3O[C@@H]2[C@H](CO)O1	x	-6	x	x	x
O=C(Nc1nnc(SCC(=O)N2CCCc3ccccc32)s1)c1ccc2ccccc2c1	1	x	-56	-30	-106
CCOC(=O)c1c(C)[nH]c(C(=O)OCc2ccccc2)c1C	3	76*	-90	-134	-182
O=C(CCc1ccccc1)NCC(=O)N/N=C/c1ccc2c(c1)OCO2	3	x	-5	-17	-2
N#Cc1ccccc1NC(=S)NC(=O)c1cccnc1	-1	11	-11	-5	13
O=C(CNC(=O)c1ccc(F)cc1)c1ccc(Cl)cc1	6	53*	-53	-75	-67
CC(=O)c1ccc2c(c1)C1C=CCC1C(c1ccncc1)N2 (stereo not drawn)	3	54*	-49	-19	-11
Cc1cccc(CSc2ccc(-c3ccco3)nn2)c1	2	50*	-68	-22	-28
O=C(/C=C/c1ccccc1Cl)Nc1ccncc1	0	x	10	-30	-6
Cc1ccc(S(=O)(=O)Nc2cccc3cccnc23)c([N+](=O)[O-])c1	-12	-21	61*	47	-62
COC(=O)c1cnn(-c2nc(-c3ccccc3)cs2)c1N	0	65*	-31	-49	-59
COc1cc(CNCCc2ccc(F)cc2)ccc1OCc1ccc(Cl)nc1	-7	3	-2	-3	19
CSc1ccccc1NC(=O)c1cc(C)on1	0	4	1	8	12
O=C(/C=C/c1ccccc1)NCCc1ccccc1	4	89*	-67	-98	-54
Cc1ccc(S(=O)(=O)Nc2ccc3c(c2)C(=O)N([C@H](C)CO)C[C@@H](C)[C@@H](CN(C)S(=O)(=O)c2c(C)noc2C)O3)cc1	x	-1	x	x	x
COc1ccc(/C=C/C(=O)NC2CCCCCCC2)cc1S(=O)(=O)N1CCOCC1	3	51*	-24	-32	-29
CCCNC(=O)NC[C@H]1[C@@H](c2ccc(C3=CCCCC3)cc2)[C@@H](CO)N1C(C)=O	x	4	x	x	x
COc1ccc2c(c1)CC/C(=C\Nc1ccc3c(c1)OCO3)C2=O	5	53*	-64	-63	-30
CO[C@H]1CN(C)C(=O)c2cc(NS(=O)(=O)c3ccc(Cl)cc3)ccc2OC[C@H](C)N(C(=O)NC(C)C)C[C@@H]1C	x	-5	x	x	x
CO[C@@H]1CC[C@H]2CCOc3c(C#N)cccc3C(=O)N(C)C[C@@H](c3ccccc3)CC(=O)N(C)C[C@@H]1O2	x	5	x	x	x
CN(Cc1ccccc1)C(=O)c1[nH]cnc1C(=O)Nc1cccc(Cl)c1	2	45*	-8	-21	-17
CC1CCCN(C(=O)COC(=O)c2n[nH]c3ccccc23)C1 (stereo not drawn)	2	70*	-19	-37	-23
C/C=C/c1ccc2c(c1)O[C@@H](CN(C)C(=O)CC)[C@@H](C)CN([C@@H](C)CO)S2(=O)=O	x	-1	x	x	x
SMILES	SMARCA2 act	esBAF inh	Gli-Sufu block	Jurkat NFkB inh	697 NFkB inh
COc1cccc(OCc2cc(C(=O)N3CCCC3c3ccccn3)no2)c1 (stereo not drawn)	1	60*	-28	-96	-101
Cc1noc(C)c1NC(=O)Nc1ccc2c(c1)C(=O)N([C@H](C)CO)C[C@@H](C)[C@H](CN(C)CC1CCCCC1)OCCCC[C@@H](C)O2	x	0	x	x	x
Cc1c(C(=O)N(CCO)Cc2ccccc2)oc2c(F)cccc12	6	59*	-3	-40	-57
CCN(CC)C(=O)c1cccc(NC(=O)CCc2nc3sc4c(c3c(=O)[nH]2)CCCC4)c1	-3	-5	3	9	14
O=C(Nc1ccc(F)c(F)c1)NC1CCCCC1	4	66*	-31	-7	-14
Cc1ccccc1C(=O)NCCSc1ccccc1	6	55*	-68	-105	-112
O=C1/C(=C/c2cccs2)COc2ccccc21	2	x	-3	1	-22
Cn1ncc2c(Nc3ccc4ccccc4c3)ncnc21	8	53*	-77	-92	-71
Cc1cc(-n2c(C)cc(C(=O)CSc3ccccn3)c2C)no1	0	76*	-76	-29	-7
O=C(Nc1ccc2nsnc2c1)C1CC1	-1	-10	-34	-21	-21
O=C(N/N=C/c1ccc(-c2ccccc2Cl)o1)c1ccccc1	4	x	-42	-23	-57
Cc1ccc(C(=O)NCCCCNC(=O)c2ccc(C)o2)o1	-1	-9	-2	-6	12
CC1CCN(CC(=O)Nc2ccc(Br)cc2[N+](=O)[O-])CC1	-1	17	0	-15	-2
COC(=O)C(=O)Nc1nnc(COc2ccccc2)s1	-2	3	-9	0	11
C[C@H]1CCCCO[C@H](CN(C)S(=O)(=O)c2cn(C)cn2)[C@@H](C)CN([C@@H](C)CO)C(=O)c2cc(NC(=O)Nc3ccc4c(c3)OCO4)ccc2O1	x	39	x	x	x
COc1ccc(-c2ccc3oc(-c4ccsc4)cc3c2)cc1	0	64*	-58	-68	-77
COc1ccc(NC(=O)c2ccc(-c3csc(C)n3)cc2)cc1	1	41*	-48	-76	-96
COc1ccc(OC)c(S(=O)(=O)N/N=C\c2ccc3c(c2)OCO3)c1	1	47*	-31	-28	-25
CCC(=O)N1CCN(c2ccc(NC(=O)c3ccc([N+](=O)[O-])o3)cc2)CC1	1	x	9	x	x
O=[N+]([O-])c1cccnc1Oc1ccc(OCc2ccccc2)cc1	4	u	-23	-45	-34
COc1ccc(-c2csc(Nc3cccc(C)n3)n2)cc1C	3	45*	-104	x	x
C[C@@H]1CN([C@H](C)CO)C(=O)c2cccc(NC(=O)c3ccncc3)c2O[C@H]1CN(C)Cc1ccc(-c2ccccc2)cc1	x	10	x	x	x
O=C(Nc1ccc(F)c([N+](=O)[O-])c1)c1ccc2c(c1)OCCO2	1	50*	-6	-28	-17
CCOc1cccc2cc(C(=O)N3CCc4ccccc4C3)c(=O)oc12	2	-2	-2	17	6
CS(=O)(=O)N1[C@@H]2c3ccc(-c4cccc(F)c4)c(=O)n3C[C@H]1[C@H](CO)[C@H]2C(=O)N1CCOCC1	x	2	x	x	x
Oc1ccccc1-c1cc(-c2ccco2)[nH]n1	-2	62*	8	-26	-17
Cc1ccc(C(=O)NN=Cc2ccc3c(c2)OCO3)cc1	4	48*	-55	x	x
COc1ccc(C(C#N)=Cc2ccc(N(C)CCC#N)cc2)cc1	-1	77*	x	x	x
Nc1c(-c2cccc(Cl)c2)cnc2c(-c3ccccc3)cnn12	3	60*	-61	-143	-211
C[C@H](NC(=O)OC(C)(C)C)C(=O)N/N=C/c1cccc2nccnc12	-5	-2	-1	16	2
